Test results taken from PubChem BioAssay (NCATS).
Unmarked numbers belong to inactive results. Results filed as inconclusive are left out. Calls of active or inactive are those of the source. Unless noted, the call rests on the fitted dose curve; in most records, active means well fitted curve in either direction with a large enough effect (not every such curve was filed as active); inconclusive means small, poorly fitted or top-dose-only effect, or another doubt; inactive means flat fitted curve, though single readings scatter.

Tests used:
[1] = target: Lysosomal acid glucosylceramidase (Homo sapiens) (UniProt P04062); assay: Glucocerebrosidase-p2 (AID 348; in the data active means potency below about 10 µM; further: potency means the concentration at half of the fitted maximal effect); settings: purified GBA, blue fluorogenic substrate, 40 min
Method in brief: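 Compounds titrated from 0.6 nM upwards against 0.2 nM enzyme in pH 5.9 citric acid/KH2PO4, taurocholate, tween-20; blue fluorogenic substrate 80 uM, 40 min room temperature, stopped and read Ex 365/Em 440 for AC50.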

[2] = AP1 Signaling Pathway (AID 357); settings: ME-180 AP-1-bla reporter, EGF-induced, beta-lactamase ratio, 5 h; at 7.69 µM (top of the series) unless noted;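 further: ME-180 reporter cells stimulated with EGF at its EC50 level; on the % scale 0 is the no-effect control and ±100 the full control effect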
Method in brief: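 AP-1-bla ME-180 cells, Opti-MEM + 0.5% dialyzed FBS, plated overnight 37 °C. Cpd titration + EC50 EGF, 5 h 37 °C. CCF4 2.5 h RT; ex 405, em 460/530 ratio → %activity, AC50.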

[3] = target: Cytochrome P450 1A2 (Homo sapiens) (UniProt P05177); assay: p450-cyp1a2 (AID 410; calls by dose curve; further: potency means the concentration at half of the fitted maximal effect;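 on activity change, negative = inhibition: -100% = full effect of reference inhibitor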); settings: recombinant CYP1A2, luciferin-ME demethylation, luminescence; series mostly up to 57 µM
Method in brief: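 Inhibition was calculated relative to 57 uM furafylline (full inhibition). The reaction used human CYP1A2 at 20nM with Luciferin-ME at its Km, 100uM, driven by an NADPH-regenerating system for 60 min at room temperature.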

[4] = NFAT Signaling Pathway (AID 444); settings: Jurkat NFAT-bla M1, carbachol, beta-lactamase ratio, 5 h; at 7.69 µM (top of the series) unless noted;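 further: carbachol stimulus at about its EC50 of 1 µM final; on the % scale 0 is the no-effect control and ±100 the full control effect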
Method in brief: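 Read-out: CCF4 FRET ratio (460 nm/530 nm) after 1 h RT dye loading, used for %activity and AC50 from titration series. Cells: Jurkat NFAT-β-lactamase/M1 line, treated with compound plus 1 uM carbachol for 5 h, 37 °C.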

[5] = Stat Signaling Pathway (AID 446); settings: ME-180 SIE beta-lactamase reporter, IL-6 stimulated, 5 h; at 7.69 µM (top of the series) unless noted;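 further: ME-180 cervical cancer cells given 40 pM IL-6 alongside compound; SIE-controlled beta-lactamase reporter measured as 460/530 nm FRET emission ratio; on the % scale 0 is the no-effect control and ±100 the full control effect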
Method in brief: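 ME-180 cells carrying a SIE-driven beta-lactamase reporter are stimulated with 40 pM IL-6 for 5 h at 37C in the presence of compound. The 460/530 nm FRET substrate ratio is read after 2.5 h at RT. Data are normalised to 300 pM IL-6 and to 125 nM JAK inhibitor controls.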

[6] = target: Glucocorticoid receptor (Homo sapiens) (UniProt P04150); assay: GR-GFP Redistribution (AID 450;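 active means compounds whose dose series gives a full or clear partial fitted curve of increased nuclear translocation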; further: potency means the concentration at half of the fitted maximal effect); settings: U2OS GR-GFP nuclear translocation, laser cytometry, 2 h
[7] = target: Glucocorticoid receptor (Homo sapiens) (UniProt P04150); assay: GR-EFC Redistribution (AID 451; calls by dose curve; further: potency means the concentration at half of the fitted maximal effect); settings: CHO-K1 GR-EFC translocation, beta-gal luminescence, 2 h
Method in brief: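 Translocation of GR-ED fusion to nuclear EA restores b-gal, read by luminescence after 1 h room-temperature detection. Engineered CHO-K1 biosensor cells, 1,000/well, exposed 2 h at 37 C to titrations up to 46 uM final.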

[8] = target: Mitogen-activated protein kinase 10 (Mus musculus) (UniProt Q61831); assay: JNK3 AlphaScreen Assay (AID 530); settings: JNK3 lysate, c-Jun phosphorylation; series mostly up to 57.1 µM;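 further: kinase came from lysate of stimulated human HepG2 cells; signal reports phosphorylation of biotinylated GST-cJun 1-79 at Ser73 with 10 µM ATP; on the % scale 0 is the no-effect control and ±100 the full control effect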
Method in brief: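 Room-temperature AlphaScreen kinase assay; pre-activated HepG2 lysate as JNK3 source, biotin-GST-cJun(1-79) substrate, 10 uM ATP, compound 15 min preincubation.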

[9] = target: 3',5'-cyclic-AMP phosphodiesterase 4B (Homo sapiens) (UniProt Q07343); assay: qHTS Assay for Inhibitors of PDE-IV (AID 607; active means well fitted activation curve with a large enough effect in the main read-out, with a control signal flat, not every such curve was filed as active; further: % of control where 0% means no effect); settings: HEK293 ACTOne CNG channel cells, membrane potential fluorescence; series mostly up to 22.9 µM
Method in brief: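 HEK293 ACTOne cells with CNG channel (1000/well), endogenous PDE4; membrane potential dye, compounds up to 22.9 uM final. Fluorescence Ex 535/Em 590; RO 20-1724 (100 uM final) as reference.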

[10] = target: Cytochrome P450 3A4 (Homo sapiens) (UniProt P08684); assay: qHTS Assay for Inhibitors and Substrates of Cytochrome P450 3A4 (AID 884; active means well fitted curve in the direction sought with a large enough effect; an effect the other way counts as inactive or inconclusive; further: potency means the concentration at half of the fitted maximal effect; nearly all actives have a fitted effect of over 50% in size); settings: recombinant CYP3A4, Luciferin-PPXE luminescence; series mostly up to 57.1 µM
Method in brief: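 20 nM human CYP3A4 with 25 uM Luciferin-PPXE (at KM) in 200 mM KPO4, preincubated 10 min with compound; NADPH regeneration started a 60 min RT reaction. Luciferin detected by luminescence, normalized to 57 uM ketoconazole as full inhibition.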

[11] = target: Cytochrome P450 3A4 (Homo sapiens) (UniProt P08684); assay: qHTS Assay for Activators of Cytochrome P450 3A4 (AID 885; active means well fitted curve in the direction sought with a large enough effect; an effect the other way counts as inactive or inconclusive; further: nearly all actives have a fitted effect of over 65% in size); settings: recombinant CYP3A4, Luciferin-PPXE luminescence, 60 min; series mostly up to 57.1 µM
Method in brief: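 Human CYP3A4 (20 nM) with Luciferin-PPXE at 25 uM (its KM) in 200 mM KPO4; 10 min compound preincubation, then NADPH regeneration and 60 min reaction at RT. Luciferin read by luminescence; normalized to 57 uM ketoconazole full inhibition.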

[12] = Primary qHTS for small molecule stabilizers of the endoplasmic reticulum resident proteome: Secreted ER Calcium Modulated Protein (SERCaMP) assay (AID 1508630; active means well fitted curve in the direction sought with a large enough effect; an effect the other way counts as inactive or inconclusive; further: on the % scale 0 is the no-effect control and ±100 the full control effect); settings: SH-SY5Y GLuc-SERCaMP (Gaussia luciferase released on ER calcium loss) secretion, thapsigargin, luminescence; series mostly up to 38.4 µM
Method in brief: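 GLuc-SERCaMP-expressing SH-SY5Y cells, pretreated 16 h with compound, are challenged with thapsigargin to empty ER calcium stores; after 4 h, coelenterazine is added directly to the medium and luminescence is imaged.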

[13] = target: Cytochrome P450 2C9 (Homo sapiens) (UniProt P11712); assay: qHTS Assay for Inhibitors and Substrates of Cytochrome P450 2C9 (AID 883; active means well fitted curve in the direction sought with a large enough effect; an effect the other way counts as inactive or inconclusive; further: potency means the concentration at half of the fitted maximal effect; nearly all actives have a fitted effect of over 60% in size); settings: recombinant CYP2C9, luciferin-H luminescence, 60 min; series mostly up to 57.1 µM
Method in brief: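 Inhibition of CYP2C9 is scored as loss of luminescence, with 57uM sulphaphenazole defining 100% inhibition. Substrate Luciferin-H is used at 100uM, equal to its KM; enzyme at 10nM in 25mM KPO4, 60 min at 37C with NADPH regeneration.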

[14] = target: Cytochrome P450 2C19 (Homo sapiens) (UniProt P33261); assay: qHTS Assay for Inhibitors and Substrates of Cytochrome P450 2C19 (AID 899; active means well fitted curve in the direction sought with a large enough effect; an effect the other way counts as inactive or inconclusive; further: potency means the concentration at half of the fitted maximal effect; nearly all actives have a fitted effect of over 60% in size); settings: recombinant CYP2C19, luciferin-H EGE luminescence; series mostly up to 57.1 µM
Method in brief: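 5nM enzyme + 10uM Luciferin-H EGE (=KM), 50mM KPO4; cpd pin-transferred, 10 min 37C; NADPH regen, 60 min 37C; stopped w/ luciferin detection reagent, 20 min; luminescence. Normalized to 57uM ketoconazole (AC100).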

Cytochrome P450 3A4 (Homo sapiens), sequence (P08684 whole entry, looked up): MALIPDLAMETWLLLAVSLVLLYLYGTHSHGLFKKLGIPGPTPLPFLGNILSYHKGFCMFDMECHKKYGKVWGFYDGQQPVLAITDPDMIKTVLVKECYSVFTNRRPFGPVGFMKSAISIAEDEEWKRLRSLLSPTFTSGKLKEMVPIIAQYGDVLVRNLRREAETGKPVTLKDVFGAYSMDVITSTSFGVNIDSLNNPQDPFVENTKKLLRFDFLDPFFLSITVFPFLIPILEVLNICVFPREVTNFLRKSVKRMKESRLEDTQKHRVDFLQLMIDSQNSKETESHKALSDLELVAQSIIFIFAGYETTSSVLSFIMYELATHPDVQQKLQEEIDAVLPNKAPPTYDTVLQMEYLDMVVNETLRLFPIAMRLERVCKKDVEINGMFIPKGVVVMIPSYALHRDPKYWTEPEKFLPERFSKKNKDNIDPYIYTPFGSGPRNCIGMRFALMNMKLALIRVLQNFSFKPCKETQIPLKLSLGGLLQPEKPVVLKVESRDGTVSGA
Cytochrome P450 1A2 (Homo sapiens), sequence (P05177 whole entry, looked up): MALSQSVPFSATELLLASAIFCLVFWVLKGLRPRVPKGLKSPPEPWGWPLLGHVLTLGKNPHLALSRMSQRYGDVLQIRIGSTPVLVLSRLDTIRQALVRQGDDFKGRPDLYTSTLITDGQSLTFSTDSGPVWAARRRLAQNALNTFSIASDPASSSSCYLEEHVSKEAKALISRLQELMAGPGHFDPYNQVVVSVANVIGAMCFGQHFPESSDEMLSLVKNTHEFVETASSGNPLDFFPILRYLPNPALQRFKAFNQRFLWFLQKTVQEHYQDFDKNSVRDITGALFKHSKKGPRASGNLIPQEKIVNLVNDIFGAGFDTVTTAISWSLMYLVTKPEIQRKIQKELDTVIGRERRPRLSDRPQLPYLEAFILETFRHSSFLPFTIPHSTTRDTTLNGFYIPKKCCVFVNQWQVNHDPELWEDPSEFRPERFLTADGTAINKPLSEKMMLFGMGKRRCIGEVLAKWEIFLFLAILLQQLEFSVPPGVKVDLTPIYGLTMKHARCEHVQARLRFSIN
Lysosomal acid glucosylceramidase (Homo sapiens), sequence (P04062 whole entry, looked up): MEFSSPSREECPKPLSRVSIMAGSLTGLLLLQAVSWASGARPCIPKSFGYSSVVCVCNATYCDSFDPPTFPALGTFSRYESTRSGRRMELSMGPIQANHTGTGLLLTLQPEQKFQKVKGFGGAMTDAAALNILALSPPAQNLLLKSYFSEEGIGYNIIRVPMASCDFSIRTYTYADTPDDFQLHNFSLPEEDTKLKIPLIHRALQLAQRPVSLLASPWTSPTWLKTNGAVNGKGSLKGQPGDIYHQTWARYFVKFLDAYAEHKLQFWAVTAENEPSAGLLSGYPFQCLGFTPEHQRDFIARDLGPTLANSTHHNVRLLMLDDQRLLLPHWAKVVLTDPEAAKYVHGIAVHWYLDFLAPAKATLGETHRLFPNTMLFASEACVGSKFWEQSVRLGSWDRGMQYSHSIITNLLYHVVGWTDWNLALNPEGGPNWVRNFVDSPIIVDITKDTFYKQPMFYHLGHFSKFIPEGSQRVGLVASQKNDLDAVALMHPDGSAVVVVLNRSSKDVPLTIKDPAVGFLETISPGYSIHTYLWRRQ
Glucocorticoid receptor (Homo sapiens), sequence (P04150 whole entry, looked up, the tested form may be a part): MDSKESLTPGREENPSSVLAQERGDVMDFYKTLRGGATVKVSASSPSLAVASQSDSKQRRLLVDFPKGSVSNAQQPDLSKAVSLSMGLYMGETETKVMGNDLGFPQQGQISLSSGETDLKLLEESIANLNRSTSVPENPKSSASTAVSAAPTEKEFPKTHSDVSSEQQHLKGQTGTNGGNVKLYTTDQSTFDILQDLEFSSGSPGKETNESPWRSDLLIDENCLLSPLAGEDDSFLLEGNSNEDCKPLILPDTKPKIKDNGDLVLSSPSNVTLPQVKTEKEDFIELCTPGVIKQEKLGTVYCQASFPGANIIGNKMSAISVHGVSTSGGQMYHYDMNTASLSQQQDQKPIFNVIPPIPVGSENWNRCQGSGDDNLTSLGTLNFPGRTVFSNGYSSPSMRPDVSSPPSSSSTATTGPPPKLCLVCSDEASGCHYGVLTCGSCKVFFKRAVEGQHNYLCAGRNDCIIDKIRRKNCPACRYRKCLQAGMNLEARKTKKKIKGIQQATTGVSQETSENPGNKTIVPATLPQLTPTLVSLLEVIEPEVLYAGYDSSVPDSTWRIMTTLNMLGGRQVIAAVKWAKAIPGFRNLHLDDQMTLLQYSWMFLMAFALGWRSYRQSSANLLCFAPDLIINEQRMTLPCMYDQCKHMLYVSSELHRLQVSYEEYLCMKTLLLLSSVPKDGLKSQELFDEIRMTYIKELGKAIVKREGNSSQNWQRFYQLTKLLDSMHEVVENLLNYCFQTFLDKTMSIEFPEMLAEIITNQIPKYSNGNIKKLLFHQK
3',5'-cyclic-AMP phosphodiesterase 4B (Homo sapiens), sequence (Q07343 whole entry, looked up): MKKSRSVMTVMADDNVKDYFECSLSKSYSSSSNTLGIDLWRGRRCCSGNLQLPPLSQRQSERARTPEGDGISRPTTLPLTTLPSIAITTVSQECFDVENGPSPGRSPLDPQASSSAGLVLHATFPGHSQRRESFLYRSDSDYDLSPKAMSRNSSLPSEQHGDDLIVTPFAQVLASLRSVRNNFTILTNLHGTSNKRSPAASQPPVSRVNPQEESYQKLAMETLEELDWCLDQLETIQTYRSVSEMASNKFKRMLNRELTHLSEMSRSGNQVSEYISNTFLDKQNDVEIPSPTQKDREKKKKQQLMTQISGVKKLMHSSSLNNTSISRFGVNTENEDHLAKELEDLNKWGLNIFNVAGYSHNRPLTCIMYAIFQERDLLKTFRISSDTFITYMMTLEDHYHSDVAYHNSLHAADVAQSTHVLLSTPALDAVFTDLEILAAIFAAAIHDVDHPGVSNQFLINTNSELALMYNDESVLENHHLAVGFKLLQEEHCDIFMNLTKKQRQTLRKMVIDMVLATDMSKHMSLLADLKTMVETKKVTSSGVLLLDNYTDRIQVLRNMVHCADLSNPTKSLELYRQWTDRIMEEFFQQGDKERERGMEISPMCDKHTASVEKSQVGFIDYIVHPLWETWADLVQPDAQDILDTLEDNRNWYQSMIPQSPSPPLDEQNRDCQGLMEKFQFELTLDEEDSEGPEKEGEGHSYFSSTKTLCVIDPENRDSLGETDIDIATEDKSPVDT
Cytochrome P450 2C19 (Homo sapiens), sequence (P33261 whole entry, looked up): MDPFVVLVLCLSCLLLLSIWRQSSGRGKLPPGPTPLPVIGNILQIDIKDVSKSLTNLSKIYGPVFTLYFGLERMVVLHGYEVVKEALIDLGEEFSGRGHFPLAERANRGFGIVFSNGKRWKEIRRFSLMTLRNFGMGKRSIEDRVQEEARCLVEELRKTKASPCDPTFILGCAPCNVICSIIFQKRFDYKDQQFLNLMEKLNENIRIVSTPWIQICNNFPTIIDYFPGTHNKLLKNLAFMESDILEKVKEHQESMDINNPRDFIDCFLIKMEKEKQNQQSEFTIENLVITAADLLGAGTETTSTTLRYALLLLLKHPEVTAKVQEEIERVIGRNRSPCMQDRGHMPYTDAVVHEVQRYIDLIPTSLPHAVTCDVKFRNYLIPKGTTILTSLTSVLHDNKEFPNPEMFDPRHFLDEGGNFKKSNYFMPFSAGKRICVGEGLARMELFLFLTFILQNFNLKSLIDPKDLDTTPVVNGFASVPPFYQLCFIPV
Cytochrome P450 2C9 (Homo sapiens), sequence (P11712 whole entry, looked up): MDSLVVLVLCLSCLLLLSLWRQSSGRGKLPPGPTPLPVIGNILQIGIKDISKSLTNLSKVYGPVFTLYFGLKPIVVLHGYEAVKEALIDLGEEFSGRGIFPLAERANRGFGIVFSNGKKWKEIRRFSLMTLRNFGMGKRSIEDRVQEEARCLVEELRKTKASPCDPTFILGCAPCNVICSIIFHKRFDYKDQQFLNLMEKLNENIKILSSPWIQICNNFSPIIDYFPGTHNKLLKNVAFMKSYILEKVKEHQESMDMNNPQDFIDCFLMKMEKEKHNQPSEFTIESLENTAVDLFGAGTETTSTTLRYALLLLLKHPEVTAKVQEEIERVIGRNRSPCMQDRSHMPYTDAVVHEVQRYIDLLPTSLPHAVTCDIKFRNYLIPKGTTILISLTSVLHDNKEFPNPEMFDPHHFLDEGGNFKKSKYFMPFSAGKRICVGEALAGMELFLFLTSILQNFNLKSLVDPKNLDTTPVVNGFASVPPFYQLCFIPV

Compound | Potency [1] [µM] | activity change, negative = inhibition [2] [%] | Potency [3] | activity change, negative = inhibition [4] [%] | activity, negative = inhibition [5] [%] | Potency [6] [µM] | Potency [7] [µM] | Potency [8] | Potency [9] | Potency [10] | Potency [11] | outcome [12] | Potency [13] | Potency [14]
COc1ccc(Oc2ncc3ncc(=O)n(Cc4cccs4)c3n2)cc1 | > 11.4 | -29.2 | 10 µM (active) | -6.6 | -28.6 | > 9.22 | > 46 | inactive | inactive | 3.16 µM (active) | inactive | inactive |  | 
CCNc1ncc2nc(-c3ccc(F)cc3)c(=O)n(CCC#N)c2n1 | > 11.4 | -13.4 | 0.631 µM (active) | -10 | 16.7 | > 9.22 | > 46 | inactive |  |  |  | inactive |  | 
CN(C)c1ncc2ncc(=O)n(C)c2n1 | > 11.4 | -20.1 | 6.31 µM (active) | 0.153 | -5.5 | > 9.22 | > 46 | inactive | inactive |  |  | inactive |  | 
O=c1cnc2cnc(Oc3cccc(Cl)c3)nc2n1C1CC1 | > 11.4 | -27.3 | 2.51 µM (active) | 0.268 | -9.7 | > 9.22 | > 46 | inactive | inactive |  |  | inactive | 6.31 µM (active) | 
O=c1c(-c2ccccc2)nc2cncnc2n1Cc1ccccc1Cl | > 11.4 | 1.43 | 2 µM (active) | -6.41 | 5.03 | > 9.22 | > 46 | inactive |  |  |  | inactive |  | 
Cn1c(=O)c(-c2ccc(F)cc2)nc2cncnc21 | > 11.4 | -16.1 | 0.158 µM (active) | -1.33 | -0.562 | > 9.22 | > 46 | inactive | inactive |  | inactive | inactive |  | 
Cc1cccc(CNc2cc(-c3cccc(C#N)c3)ncn2)c1 | > 11.4 | -11.1 | 0.158 µM (active) | 7.94 | -3.7 | > 46 | > 46 | inactive | inactive | 7.94 µM (active) | inactive | inactive |  | 6.31 µM (active)
COc1ccc(Oc2ncc3nc(-c4ccc(Cl)cc4)c(=O)n(C)c3n2)cc1 | > 11.4 | -22.1 | 0.631 µM (active) | -2.12 | -5.79 | > 9.22 | > 46 | inactive | inactive |  | inactive | inactive |  | 
O=c1c(-c2ccc(F)cc2)nc2cncnc2n1C1CC1 | > 11.4 | -6.77 | 0.158 µM (active) | 2.7 | -6.49 | > 9.22 | > 46 | inactive |  |  |  | inactive |  | 
COc1ccc(-c2nc3cnc(N4CCOCC4)nc3n(CCC#N)c2=O)cc1 | > 11.4 | 3.37 | 3.16 µM (active) | 2.6 | 16.9 | > 9.22 | > 46 | inactive | inactive |  |  | inactive |  | 
COCCn1c(=O)c(-c2ccc(F)c(F)c2)nc2cncnc21 | > 11.4 | -26.5 | 0.251 µM (active) | -12.1 | 0.716 | > 9.22 | > 46 | inactive | inactive |  | inactive | inactive |  | 
O=c1cnc2cnc(N3CCOCC3)nc2n1Cc1ccc(F)cc1 | > 11.4 | -5.88 | 3.98 µM (active) | -6.28 | 6.58 | > 9.22 | > 46 | inactive | inactive |  | inactive | inactive |  | 3.98 µM (active)
Cn1c(=O)c(CCc2ccccc2)nc2cncnc21 | > 11.4 | -10.9 | 7.94 µM (active) | -3.66 | -13.2 | > 9.22 | > 46 | inactive | inactive |  | inactive | inactive |  | 
COc1ccc(-n2c(=O)c(C)nc3cncnc32)cc1 | > 11.4 | -7.74 | inactive | 7.82 | -15.1 | > 9.22 | > 46 | inactive | inactive | 5.01 µM (active) | inactive | inactive |  | 
COc1ccc(-n2c(=O)cnc3cnc(Oc4cccc(Cl)c4)nc32)cc1 | > 11.4 | -9.58 | 7.94 µM (active) | 4.93 | -9.34 | > 9.22 | > 46 | inactive | inactive |  | inactive | inactive |  | 
